# IMPase cell inh = qHTS Assay for Identifying the Cell-Membrane Permeable IMPase Inhibitors; Inositol monophosphatase 1 (Rattus norvegicus), P97697; CHO-M1 cells, IP1 accumulation, HTRF TR-FRET ratio; inhibition (IP1 accumulation), % at 46.1 µM; 120,000 tested, under 10 active; active = well fitted curve in the direction sought with a large enough effect in the signal ratio, not every such curve was filed as active; inconclusive = small, poorly fitted or top-dose-only effect, or a change in a side signal; inactive = no such curve, though single readings can be large or run the other way; the % refers to the signal ratio;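 also: cells stimulated with carbachol in lithium chloride buffer; plate controls were DMSO basal wells for no effect and reference inhibitor wells for full effect; higher means more IMPase inhibition seen as more IP1 and lower FRET ratio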
#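 CHO-M1, 2000 cells/well, cultured 16–30 h; cpd up to 46 uM; carbachol (50 uM solution, stimulation buffer w/ 50 mM LiCl, pH 7.4), 30 min 37C; IP-One TR-FRET, 10 min RT; Ex 320/Em 665, 620; Hill-fit AC50.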
# PNC inhibitor = High Content Assay for Compounds that inhibit the Assembly of the Perinucleolar Compartment. AID 2417, 2010. 3.1% of 140,000 active. PC3M PTB-GFP, PNC prevalence imaging, 16 h; hits give low values. activity change (PNC), negative = inhibition, % at 10 µM;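 active = readout at or below -70, meaning at least 70% loss of cells showing the perinucleolar compartment, a nuclear body marking cancer cells; inconclusive = readout between -30 and a set limit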;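 also: plate controls were DMSO wells for no effect and camptothecin positive control wells for full effect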
#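 Read-out is percentage of cells bearing a perinucleolar compartment, from automated 20x imaging of fixed, Hoechst-stained PC3M PTB-GFP cells. Cells were seeded 4 h, then exposed 16 h to compound (23 nl of library stock) in duplicate plates.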
# HPGD block = qHTS Assay for Inhibitors of HPGD (15-Hydroxyprostaglandin Dehydrogenase); 15-hydroxyprostaglandin dehydrogenase [NAD(+)] (Homo sapiens), P15428; purified HPGD, NADH fluorescence kinetic, PGE2 substrate; Potency, µM, for the others: at the top dose activity change, negative = inhibition, usual class: inhibitors; 4.3% of 150,000 active; AID 894, 2007; also: potency is read from the fitted curve at half-maximal effect
#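 NADH formation kinetics: reaction with 30 uM PGE2 and 1 mM NAD+ (final), 20 nM enzyme, Tris-HCl pH 8 with Tween 20, after 15 min compound preincubation at room temperature. Fluorescence change, last versus first of five reads.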
# ALDH1A1 inh = qHTS Assay for Inhibitors of Aldehyde Dehydrogenase 1 (ALDH1A1); Aldehyde dehydrogenase 1A1 (Homo sapiens), P00352; Purified ALDH1A1, NADH fluorescence, propionaldehyde substrate; Potency, µM (highest dose often 75.3 µM), without a hit: at the top dose activity, negative = inhibition, actives largely listed as inhibitors; 7.3% of 220,000 active;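 also: potency is read from the fitted curve at half-maximal effect; plate controls were no enzyme wells and a reference inhibitor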
# Target sequence (P00352 whole entry, looked up): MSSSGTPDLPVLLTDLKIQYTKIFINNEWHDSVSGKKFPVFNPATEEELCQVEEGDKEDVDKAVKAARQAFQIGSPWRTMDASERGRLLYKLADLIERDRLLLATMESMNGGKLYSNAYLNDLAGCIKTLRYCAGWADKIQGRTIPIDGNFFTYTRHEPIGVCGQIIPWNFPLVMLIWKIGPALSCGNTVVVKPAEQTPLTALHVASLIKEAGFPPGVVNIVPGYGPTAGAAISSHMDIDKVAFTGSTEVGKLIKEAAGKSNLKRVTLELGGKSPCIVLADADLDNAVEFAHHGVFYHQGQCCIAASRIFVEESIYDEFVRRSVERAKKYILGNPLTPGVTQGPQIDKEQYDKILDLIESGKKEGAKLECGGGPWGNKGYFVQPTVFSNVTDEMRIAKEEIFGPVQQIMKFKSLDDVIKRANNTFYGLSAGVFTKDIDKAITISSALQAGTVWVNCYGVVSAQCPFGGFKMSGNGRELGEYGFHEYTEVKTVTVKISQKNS
# IMPase Li inh = qHTS Assay for Identifying the Cell-Membrane Permeable IMPase Inhibitors: Potentiation with Lithium | CHO-M1 cells, IP1 TR-FRET (IP-One), carbachol + lithium | Potency, µM (highest dose often 59.4 µM), inactives show at the highest dose activity, negative = IMPase inhibition, usual class: inhibitors | 0.35% of 210,000 active | AID 1457, 2008; active = well fitted inhibition curve with a large enough effect; inconclusive = small, poorly fitted or top-dose-only effect; inactive = no such curve, though single readings can be large or run the other way;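 also: IP1 builds up when IMPase is blocked and the TR-FRET signal falls; potency is read from the fitted curve at half-maximal effect; plate controls were basal vehicle for no effect and high inhibitor control for full effect; nearly all actives have a fitted effect of over 50% in size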
#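 CHO cells stably expressing M1 receptor (2000/well) were cultured 16–30 h, then exposed to compounds with a small lithium addition for 30 min at 37C. IP1 was measured by TR-FRET competition; AC50 from Hill fits.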
# Active calls of the source: *; u = inconclusive; x = not tested or not shown; [ ] = remark or other dose. Rows were chosen to be rich in hits. Some 11% of all compounds tested hit in one or more screens of this group. Unless noted, calls follow the shape of the dose curve; as a rule, active = well fitted inhibition curve with a large enough effect (not every such curve was filed as active); inconclusive = small, poorly fitted or top-dose-only effect, or another doubt; inactive = no such curve, though single readings can be large or run the other way. Unless noted, % is scaled to controls: 0 for no effect and ±100 for the full control effect.
SMILES,IMPase cell inh,PNC inhibitor,HPGD block,ALDH1A1 inh,IMPase Li inh
CC1c2nc3ccccc3n2C(CC(=O)NCc2ccccn2)C(=O)N1Cc1ccccc1 (centres undefined),-0.3,26.8,5.0%,-5.6%,14.6%[38.3 µM]
CCOC(=O)C1(CC2CCCCO2)CCN(S(=O)(=O)c2cccc(F)c2)CC1 (centres undefined),x,x,x,25.1µM*,13.1%
Cc1cc(=O)n(C2CCS(=O)(=O)C2)[nH]1 (centres undefined),x,x,x,23.4%,7.1%
O=C(Nc1ccc2c(c1)ncn2-c1ccccc1)c1ccco1,-6.3,-21.2,31.6µM*,u,5.6%
CCC(C)(C(=O)NC1CCCC1)N(C(=O)CNC(=O)c1ccccc1)c1c(C)n(C)n(-c2ccccc2)c1=O (centres undefined),x,x,x,-11.7%,-3.7%
Cc1cccn2c(/C=N/OCc3ccc(F)cc3)c(-c3ccc(Cl)cc3)nc12,4.4,-108.8*,u,-6.0%,11.1%[38.3 µM]
Cc1ccc2c(CSc3nc4ccccc4c(=O)n3CCCO)cc(=O)oc2c1C,8.2,-2.3,u,12.6µM*,11.0%[38.3 µM]
S=c1[nH]nc(-c2ccc(Cl)cc2)n1Cc1ccccc1,22.1,4.7,u,11.2µM*,2.8%
O=C(CCNS(=O)(=O)c1cccs1)NCc1cccs1,-6.4,11.2,0.1%,12.5%,-7.1%[38.3 µM]
Cc1cccc(C)c1OCc1nc2ccccc2c(=O)n1/N=C/c1ccc(OCC(=O)O)cc1,x,-26.4,-21.0%,14.1µM*,-1.7%
COC(=O)c1ccccc1NC(=O)CSc1nnnn1C1CCCCC1,8.3,-18.4,-13.6%,u,1.8%
O=C(O)c1cccc(N2C(=O)c3cccc(Oc4ccc(Cl)cc4)c3C2=O)c1,x,16.5,25.1µM*,10.7%,1.2%
Cc1csc2c(SCC(=O)NNC(=O)C(Cl)Cl)ncnc12,x,x,x,28.2µM*,x
Cn1cccc1C(=O)N1CCC2(CCCN(Cc3ccccc3)C2)CC1,x,x,-9.3%,-10.7%,32.5%
CC(C)(C)S(=O)(=O)c1c(C(=O)O)cccc1C(=O)O,1.7,6.1,-15.4%,6.7%,-8.8%[38.3 µM]
Fc1ccc(-c2nnc3sc(C4COc5ccccc5O4)nn23)cc1 (centres undefined),u,-27.1,28.2µM*,0.9%,-12.8%[38.3 µM]
COC(=O)c1sc(NC(=O)Cc2cccs2)nc1C,-1.1,u,-7.9%,12.6µM*,21.4%[38.3 µM]
CCOc1ccc(NCC(=O)N/N=C/C=C/c2ccccc2)cc1,7.5,-16.0,-8.5%,u,10.0%
CCCn1nc(C(=O)Nc2cccc(C(=O)OC)c2)c2ccccc2c1=O,12.1,10.0,-11.7%,4.47µM*,12.4%[38.3 µM]
O=C(Nc1ccc(Br)c2cccnc12)c1cccc2ccccc12,2.8,x,x,x,x
O=C(COc1ccc(Cl)cc1Cl)OCC(=O)N1CCCc2ccccc21,0.5,u,-6.6%,4.3%,-9.8%
CC(C)(C)OC(=O)NCCCCCc1nnc(SCC(=O)Nc2cccc(Cl)c2)o1,12.1,-10.0,14.1µM*,u,7.5%[38.3 µM]
CC(C)(C)c1ccc(C(=O)OCCNC(=O)c2c(Cl)nc3ccccn23)cc1,-3.0,2.9,11.2µM*,u,29.5%[38.3 µM]
O=C(CSc1nnc(-c2ccc(Br)o2)n1Cc1ccccc1)c1ccccc1F,1.1,u,31.6µM*,u,34.5%[38.3 µM]
COc1ccc(C(=O)NN2CC(O)=C(c3nc4ccccc4n3C)C2=N)cc1OC,-8.0,8.1,-8.2%,-0.5%,-1.8%
SMILES,IMPase cell inh,PNC inhibitor,HPGD block,ALDH1A1 inh,IMPase Li inh
COC(=O)c1ccc(C2/C(=C(/O)c3ccc(OC(C)C)cc3)C(=O)C(=O)N2c2cc(C)on2)cc1 (centres undefined),-15.4,-13.5,-16.0%,1.4%,10µM*
CCOC(=O)N1CCN(C(=O)c2ccc(CN(c3ccccc3)S(C)(=O)=O)cc2)CC1,-3.0,26.0,-5.0%,1.4%,7.3%[38.3 µM]
CCOc1ccccc1NC(=O)CSc1nnc(-c2ccccn2)n1Cc1ccco1,u,-81.8*,-15.6%,u,-4.4%[38.3 µM]
FC(F)(F)c1cnc(-c2cnc(-c3ccncc3)nc2)c(Cl)c1,x,x,x,17.8µM*,5.0%
Cc1ccc(C(=O)CC2(O)C(=O)N(Cc3ccccc3)c3ccccc32)o1 (centres undefined),15.4,44.5,-12.2%,0.708µM*,20.3%[38.3 µM]
COc1ccc(C(=O)CC2(O)C(=O)N(Cc3ccccc3)c3ccc(Br)cc32)cc1 (centres undefined),3.9,x,x,x,x
